The assay concerns the target Neuropilin-1 (Homo sapiens) (UniProt O14786). Put plainly: blockers of CendR peptide binding to NRP-1 – biochemical, FP and AlphaScreen panel, dose response (AID 651650). The conditions noted are these: NRP-1 b1b2 / RPARPAR peptide binding, FP or AlphaScreen; run 1, at 100 µM (top of the series). For orientation: Alpha assays give light when donor and acceptor beads are brought close together.
Sequence of Neuropilin-1 (Homo sapiens) (O14786 whole entry, looked up): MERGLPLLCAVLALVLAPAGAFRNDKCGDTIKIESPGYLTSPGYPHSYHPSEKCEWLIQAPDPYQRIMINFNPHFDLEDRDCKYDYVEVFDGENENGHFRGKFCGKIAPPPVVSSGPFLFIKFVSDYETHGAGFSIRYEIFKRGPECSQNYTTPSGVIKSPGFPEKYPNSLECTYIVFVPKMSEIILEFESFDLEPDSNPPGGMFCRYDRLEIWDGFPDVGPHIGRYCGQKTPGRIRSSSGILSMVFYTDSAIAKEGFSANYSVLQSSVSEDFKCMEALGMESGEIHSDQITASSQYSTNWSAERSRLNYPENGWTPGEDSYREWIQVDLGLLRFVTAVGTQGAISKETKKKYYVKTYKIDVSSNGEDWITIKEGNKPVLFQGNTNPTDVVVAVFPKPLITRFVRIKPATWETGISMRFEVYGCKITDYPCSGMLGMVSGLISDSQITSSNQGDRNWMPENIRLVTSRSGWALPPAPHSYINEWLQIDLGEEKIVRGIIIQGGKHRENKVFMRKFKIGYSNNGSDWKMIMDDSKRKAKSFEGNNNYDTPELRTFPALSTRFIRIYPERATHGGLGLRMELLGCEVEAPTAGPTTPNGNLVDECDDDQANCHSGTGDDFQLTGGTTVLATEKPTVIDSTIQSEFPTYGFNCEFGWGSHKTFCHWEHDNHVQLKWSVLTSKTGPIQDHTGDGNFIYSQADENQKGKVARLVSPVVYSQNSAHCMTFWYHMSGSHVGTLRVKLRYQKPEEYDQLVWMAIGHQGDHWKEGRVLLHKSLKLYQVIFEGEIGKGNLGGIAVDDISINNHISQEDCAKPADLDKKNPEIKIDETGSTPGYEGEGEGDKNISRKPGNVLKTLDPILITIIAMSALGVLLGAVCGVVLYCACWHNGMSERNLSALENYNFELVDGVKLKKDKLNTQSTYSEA
The term inhibition denotes the change of the read-out against control, counted positive when it falls. As for `COC(=O)c1ccccc1NC(=O)CSc1nc(C)cc(C)n1`, the inhibition came out at 45.7%. The value for `CCOc1ccc(/C=C2/Sc3ccc(C(=O)NCC4CCCO4)cc3N(C)C2=O)cc1OC` (stereo not drawn) was 77.7%; that for `C=CCOc1ccc(C2/C(=C(\O)c3c(C)[nH]c(C(=O)OC)c3C)C(=O)C(=O)N2CCN(C)C)cc1` (stereo not drawn) was 3.64%; that for `C[C@@H](C(=O)Nc1cccnc1)n1c(=O)[nH]c2ccccc2c1=O` was 44.7%.

In the case of `Cc1ccccc1S(=O)(=O)Nc1nc2ccccc2nc1NCCO`, the inhibition is 25.8%.

Consider `COc1cc(C(=O)NCc2ccccc2)cc(Br)c1OC`, for which the inhibition is -10%. The value for `Cc1onc(-c2ccccc2)c1C(=O)N1CCCC1` was 31.9%; that for `O=C(c1cccc(F)c1)N1CCN(c2ccc([N+](=O)[O-])c(N3CCCCC3)c2)CC1` was 33.3%.

Take `N#CC(C#N)=Cc1cc2ccccc2nc1N1CCCCC1`: the inhibition is -3.26%. The value for `COc1cc(Cn2nnc3ccccc32)cc(Br)c1O` was 37.3%; that for `CCOC(=O)c1c(=O)n(O)c2ccc(OC)cc2[n+]1[O-]` was -2.72%. As to `NC1=NC[C@@H](Cc2ccc(O)cc2)N1CCCCC1CCCCC1`, the inhibition worked out at 26.5%. The value for `Cc1occc1C(=O)N1N=C(C2CC2)CC1(O)C(F)(F)F` (stereo not drawn) was 35.3%; that for `O=[N+]([O-])c1ccc(Cc2ccncc2)cc1` was 15.9%; that for `C=C1C[C@@]23CCC4[C@@](C)(CCC[C@@]4(C)C(=O)O)C2CC[C@]1(O)C3` (stereo partly drawn) was 63.6%.

With `OCC[C@H]1C[C@H](O)[C@@H](O)[C@]2(CCCCO2)O1`, the inhibition was -5.29%.

Consider `CCCCCc1c(-c2cccc(Cl)c2)ncn1CCc1ccccc1OC`, for which the inhibition came to 51.8%. The value for `NCCCC[C@H]1CN=C(N)N1CCC12CC3CC(CC(C3)C1)C2` was 70.7%.
